From PubChem BioAssay AID1035472 (Broad Institute, 2014)
Active and inactive are the calls of the source. The rule behind the calls is not given here.

Assay: HepG2 cell cytotoxicity, dose response, cytotoxicity control, dry powder samples (AID 1035472)

Question: For `Cn1c(NC(=O)c2ccccc2)nc2c3cnccc3ccc21`, which outcome is on record?
Answer: The outcome was “inactive”.
